PI5P4Ka inh: qHTS for Inhibitors of phosphatidylinositol 5-phosphate 4-kinase (PI5P4K); PI5P4Kalpha enzyme, ADP-Glo luminescence, 60 min; stronger effect = lower value; max response, %; 330,000 compounds, 1.2% hits; AID 652105, 2013; active = max response of -50% or lower; inconclusive = between -30% and -50%; inactive = -30% or higher; note: value at the top dose of about 77 µM; % is set by controls: 0 for no effect and ±100 for the full control effect
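ADP-Glo luminescence end-point after a 60 min room-temperature kinase reaction. PI5P4Kalpha and substrate in HEPES pH 7.4 buffer with EGTA, 0.1% CHAPS and 5% DMSO; ATP at 5 microM final.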
L3MBTL1 inh: qHTS Assay for the Inhibitors of L3MBTL1. Lethal(3)malignant brain tumor-like protein 1 (Homo sapiens), Q9Y468. AlphaScreen L3MBTL1–H3K9me1 peptide binding. Potency, µM (top dose mostly 57.1 µM), for the others: top-dose activity, negative = inhibition, usual class: inhibitors. 230,000 compounds, 0.66% hits; note: potency is the fitted concentration of half-maximal effect; % is set by controls: 0 for no effect and ±100 for the full control effect; nearly all actives have a fitted effect of over 60% in size
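Displacement of a biotinylated histone H3(1-15) peptide monomethylated at Lys9 (75 nM) from L3MBTL1 (50 nM) was measured by AlphaScreen after a 30 min room-temperature compound incubation; cefsulodin titration served as intraplate control.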
HP1b chromo inh: HTS for Inhibitors of HP1-beta Chromodomain Interactions with Methylated Histone Tails | 390,000 compounds, 0.56% hits | Chromobox protein homolog 1 (Homo sapiens), P83916 | AID 540317, 2011 | AlphaScreen HP1-beta / biotin-H3K9me3 peptide binding | Potency, µM (titrated, usually from 114 µM), for inactives: top-dose activity change, negative = inhibition, hits mostly inhibitors; note: potency is the fitted concentration of half-maximal effect; nearly all actives have a fitted effect of over 70% in size
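Compound inhibition of the preformed complex between 50 nM HP1-beta and 50 nM biotinylated H3K9me3 peptide was read by AlphaScreen. Buffer was PBS pH 7.4 with 0.01% Tween-20. Incubations ran 30 min at room temperature, with 10 ug/mL donor/acceptor beads.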
BAZ2B inh: qHTS Assay for Inhibitors of BAZ2B. Bromodomain adjacent to zinc finger domain protein 2B (Homo sapiens), Q9UIF8. AlphaScreen BAZ2B-H3K14Ac peptide displacement. Potency, µM (highest dose often 114 µM), inactives show top-dose activity change, negative = inhibition, most hits filed as inhibitors. 360,000 compounds, 4.4% hits; note: potency is the fitted concentration of half-maximal effect; % is set by controls: 0 for no effect and ±100 for the full control effect; nearly all actives have a fitted effect of over 60% in size
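AlphaScreen displacement of biotin-H3(5-23)K14Ac peptide (50 nM final) from BAZ2B (50 nM final) in PBS pH 7.4, 0.01% Tween-20; complex preformed 30 min RT, then compounds (top 110 uM) 30 min RT, beads 20 min dark.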
G9a inh: qHTS Assay for Inhibitors of Histone Lysine Methyltransferase G9a | Histone-lysine N-methyltransferase EHMT2 (Homo sapiens), Q96KQ7 | G9a H3K9 monomethylation, AlphaScreen, 2 h | Potency, µM (top dose mostly 102 µM), for the others: at the top dose activity, negative = inhibition, actives largely listed as inhibitors | 350,000 compounds, 8.8% hits | AID 504332, 2011; note: potency is the fitted concentration of half-maximal effect; % is set by controls: 0 for no effect and ±100 for the full control effect; nearly all actives have a fitted effect of over 75% in size
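G9a (20 nM) was preincubated 15 min with compound, then reacted 2 h at room temperature with 500 nM biotin-H3K9 peptide and 20 µM SAM. Monomethyl-H3K9 detected by AlphaScreen using anti-H3K9me1 antibody.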
JMJD2A Tudor inh: qHTS Assay for Inhibitors of JMJD2A-Tudor Domain; AlphaScreen JMJD2A-Tudor / H3K4me3 peptide binding; Lysine-specific demethylase 4A (Homo sapiens), O75164; Potency, µM (top dose mostly 114 µM), without a hit: at the highest dose activity change, negative = inhibition, usual class: inhibitors; 390,000 compounds, 4.4% hits; note: potency is the fitted concentration of half-maximal effect; % is set by controls: 0 for no effect and ±100 for the full control effect; nearly all actives have a fitted effect of over 50% in size
Target sequence (O75164 whole entry, looked up, the tested form may be a part): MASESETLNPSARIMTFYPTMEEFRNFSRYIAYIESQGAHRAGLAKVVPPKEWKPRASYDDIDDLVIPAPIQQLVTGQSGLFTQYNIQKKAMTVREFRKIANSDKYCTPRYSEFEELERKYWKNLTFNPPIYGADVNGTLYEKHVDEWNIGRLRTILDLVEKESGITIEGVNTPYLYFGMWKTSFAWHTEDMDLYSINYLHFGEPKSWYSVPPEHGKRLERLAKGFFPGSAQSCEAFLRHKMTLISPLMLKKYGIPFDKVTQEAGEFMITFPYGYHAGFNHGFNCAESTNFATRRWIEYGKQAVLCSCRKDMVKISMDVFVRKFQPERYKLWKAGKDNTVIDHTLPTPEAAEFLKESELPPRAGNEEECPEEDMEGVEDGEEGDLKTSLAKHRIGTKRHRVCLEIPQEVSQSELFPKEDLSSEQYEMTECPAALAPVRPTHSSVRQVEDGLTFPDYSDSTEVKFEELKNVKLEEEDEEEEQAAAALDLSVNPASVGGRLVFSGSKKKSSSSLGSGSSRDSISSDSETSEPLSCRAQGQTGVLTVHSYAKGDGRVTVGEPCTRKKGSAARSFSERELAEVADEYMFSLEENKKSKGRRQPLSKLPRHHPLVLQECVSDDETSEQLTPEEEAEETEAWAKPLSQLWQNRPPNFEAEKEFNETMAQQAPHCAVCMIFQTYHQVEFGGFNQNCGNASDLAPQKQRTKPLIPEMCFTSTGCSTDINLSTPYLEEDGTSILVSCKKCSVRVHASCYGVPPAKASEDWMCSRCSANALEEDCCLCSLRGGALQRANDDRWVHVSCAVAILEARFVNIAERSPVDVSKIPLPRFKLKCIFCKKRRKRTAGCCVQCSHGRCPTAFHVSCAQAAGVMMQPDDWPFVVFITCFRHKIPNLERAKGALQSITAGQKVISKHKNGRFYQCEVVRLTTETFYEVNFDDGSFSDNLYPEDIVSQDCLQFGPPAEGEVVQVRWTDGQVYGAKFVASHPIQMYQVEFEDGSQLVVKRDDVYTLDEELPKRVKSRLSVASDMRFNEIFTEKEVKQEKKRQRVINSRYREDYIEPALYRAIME
* = called active by the depositor; [ ] = remark or other dose. A selection: hits, their analogues and other compounds. The true share with any hit is near 11%. Unless noted, calls come from the whole dose curve; as a rule, active = well fitted inhibition curve with a large enough effect; inconclusive = small, poorly fitted or top-dose-only effect; inactive = no such curve, though single readings can be large or run the other way.

Results for O=C(Nc1ccccc1C(=O)O)c1ccc(CN2C(=O)c3ccccc3C2=O)cc1 ?
PI5P4Ka inh: -53*; L3MBTL1 inh: -11%; HP1b chromo inh: 23%; BAZ2B inh: -28%; G9a inh: -16%; JMJD2A Tudor inh: -28%

How did CC(=O)Nc1ccccc1NS(=O)(=O)c1ccccc1NO do in these assays?
HP1b chromo inh: 1%; JMJD2A Tudor inh: -21%

How did CCOc1ccc(C2C=C(c3ccc(C)cc3)Nc3ncnn32)cc1 (stereo not given) do in these assays?
L3MBTL1 inh: 2%; BAZ2B inh: 12%; G9a inh: 28µM*

How did CCC1CCCCN1S(=O)(=O)c1ccc(C(=O)Nc2nnc(C3CC3)o2)cc1 (stereo not given) do in these assays?
PI5P4Ka inh: -4; HP1b chromo inh: 50%; BAZ2B inh: 50µM*; JMJD2A Tudor inh: -17%

How did Cc1ccc(S(=O)(=O)N(C(=O)c2ccncc2)c2ccc(OC(=O)c3ccncc3)cc2)cc1 do in these assays?
PI5P4Ka inh: -3; L3MBTL1 inh: 5%; HP1b chromo inh: 35%; BAZ2B inh: -31%; G9a inh: inconclusive; JMJD2A Tudor inh: -25%

How did CCCCC(=O)O[C@]1(C(=O)CO)[C@H](C)C[C@H]2[C@@H]3CCC4=CC(=O)C=C[C@]4(C)[C@@]3(F)[C@@H](O)C[C@@]21C do in these assays?
G9a inh: 29%[59 µM]

Results for O=C(c1nc(-c2ccc(Cl)cc2)n2c1CCCCC2)N1CCN(c2ccc(F)cc2)CC1 ?
HP1b chromo inh: inconclusive; BAZ2B inh: 40µM*; G9a inh: inconclusive; JMJD2A Tudor inh: 40µM*

What do the screens show for `Cc1ccc(Nc2cc(C)c3c(O)cccc3n2)cc1C`?
PI5P4Ka inh: -7; HP1b chromo inh: -21%; BAZ2B inh: 45µM*; JMJD2A Tudor inh: inconclusive

Results for C/C(=N\NC(=O)c1ccc(F)cc1)c1ccccn1 ?
PI5P4Ka inh: 3; HP1b chromo inh: 30%; BAZ2B inh: 10µM*; G9a inh: inconclusive; JMJD2A Tudor inh: 35µM*

Results for C=CCn1c(-c2ccc(Cl)cc2)cnc1SC(C)C(N)=O (stereo not given) ?
PI5P4Ka inh: 3; HP1b chromo inh: 20%; BAZ2B inh: inconclusive; G9a inh: 10µM*; JMJD2A Tudor inh: -33%

What do the screens show for `Cc1ccsc1C=C1C(=O)c2ccccc2C1=O`?
PI5P4Ka inh: -10; L3MBTL1 inh: -16%; HP1b chromo inh: -7%; BAZ2B inh: inconclusive; G9a inh: 28µM*; JMJD2A Tudor inh: inconclusive

What do the screens show for `C#CCOCCOCCOCCNc1nc(N2CCN(C(=O)CCCCCCCCCCNC(=O)Cn3cc(C[C@@H](C)O)nn3)CC2)nc(N2CCN(C(=O)CCCCCCCCCCNC(=O)[C@H](CO)n3cc(CCCSC)nn3)CC2)n1`?
PI5P4Ka inh: -3; L3MBTL1 inh: -5%; HP1b chromo inh: 67%; BAZ2B inh: 7%; G9a inh: -8%[2.33 µM]; JMJD2A Tudor inh: -3%

How did COc1ccccc1N1CCN(CC(O)COc2ccc(Cl)c(C)c2)CC1 (stereo not given) do in these assays?
HP1b chromo inh: -10%; BAZ2B inh: inconclusive; G9a inh: inconclusive; JMJD2A Tudor inh: 89µM*

How did [O-]/C(=C(\C(=S)Nc1ccc(SC(F)F)cc1)[n+]1ccccc1)c1ccc(Cl)cc1Cl do in these assays?
PI5P4Ka inh: 1; HP1b chromo inh: -6%; BAZ2B inh: inconclusive; G9a inh: 35µM*; JMJD2A Tudor inh: inconclusive

How did Cc1ccc(C)c(CN2C(=O)c3ccccc3S(=O)(=O)c3ccc(C(=O)N4CCCC4)cc32)c1 do in these assays?
HP1b chromo inh: 28%; BAZ2B inh: -22%; G9a inh: 1%[59 µM]; JMJD2A Tudor inh: -13%

How did COc1ccc(S(=O)(=O)N(C)CC(=O)Nc2ccccc2C(F)(F)F)cc1 do in these assays?
L3MBTL1 inh: 6%; HP1b chromo inh: 13%; BAZ2B inh: 9%; G9a inh: 15%[59 µM]; JMJD2A Tudor inh: -3%

What do the screens show for `C[N+](C)(C)CCCC(=O)c1ccc2c(c1)OCO2`?
PI5P4Ka inh: 23; L3MBTL1 inh: 0%; HP1b chromo inh: 61%; BAZ2B inh: -1%; G9a inh: inconclusive; JMJD2A Tudor inh: -23%[11.4 µM]

How did COc1ccc(N2CCN(CCCNC(=O)c3ccc4nc(N5CCCCC5)sc4c3)CC2)cc1 do in these assays?
HP1b chromo inh: inconclusive; BAZ2B inh: 25µM*; G9a inh: inconclusive; JMJD2A Tudor inh: 45µM*

How did COc1ccc(CNc2cccc3[nH]c(C(F)(F)F)nc23)cc1 do in these assays?
PI5P4Ka inh: -3; HP1b chromo inh: 18%; BAZ2B inh: inconclusive; G9a inh: -13%[2.33 µM]; JMJD2A Tudor inh: inconclusive

What do the screens show for `CC(C)OCC(O)CCc1n[nH]c(=S)n1-c1ccccc1` (stereo not given)?
PI5P4Ka inh: 5; L3MBTL1 inh: 1%; HP1b chromo inh: 28%; BAZ2B inh: 12%; G9a inh: 3.5µM*; JMJD2A Tudor inh: 6.3µM*

Results for Cc1cccc(NC(=O)CN2c3ccccc3S(=O)(=O)c3ccccc32)c1C ?
HP1b chromo inh: 6%; BAZ2B inh: -11%; G9a inh: 5%[59 µM]; JMJD2A Tudor inh: inconclusive

How did Cc1onc(-c2ccccc2)c1C(=O)Nc1sccc1C#N do in these assays?
PI5P4Ka inh: 0; HP1b chromo inh: 13%; BAZ2B inh: -20%; G9a inh: inconclusive; JMJD2A Tudor inh: -14%

Results for C/C(=N/Nc1ccc(C)cc1)C1(C)N(O)C(C)(C)C(c2ccco2)=[N+]1[O-] (stereo not given) ?
PI5P4Ka inh: -6; HP1b chromo inh: 10%; BAZ2B inh: inconclusive; G9a inh: 7.1µM*; JMJD2A Tudor inh: -34%

How did N#Cc1c(C#N)c(O)c2ccccc2c1O do in these assays?
PI5P4Ka inh: -20; L3MBTL1 inh: 3%; HP1b chromo inh: -22%; BAZ2B inh: -34%; G9a inh: 2µM*; JMJD2A Tudor inh: -32%

What do the screens show for `O=C(NCc1cccnc1)NC1(C(F)(F)F)Oc2ccccc2O1`?
PI5P4Ka inh: -4; L3MBTL1 inh: 2%; HP1b chromo inh: 34%; BAZ2B inh: 8%; G9a inh: 40µM*; JMJD2A Tudor inh: -17%

What do the screens show for `C#CCOCCOCCOCCNc1nc(N2CCN(C(=O)[C@H](CCC(=O)O)n3cc([C@@H](N)CC(N)=O)nn3)CC2)nc(N2CCN(C(=O)[C@H](CCC(=O)O)n3cc([C@@H](N)CC(N)=O)nn3)CC2)n1`?
PI5P4Ka inh: -9; L3MBTL1 inh: inconclusive; HP1b chromo inh: 42%; JMJD2A Tudor inh: 20µM*

What do the screens show for `O=C(CCc1c[nH]c2ccccc12)N1CCCCCCC1`?
PI5P4Ka inh: 1; HP1b chromo inh: 16%; BAZ2B inh: inconclusive; G9a inh: -13%; JMJD2A Tudor inh: -26%
